In PubChem BioAssay (NCI):
About 83,000 compounds went through this panel and 20% of them were active in at least one assay; those are over-represented in the sample as a whole.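 Growth was measured after 48 h exposure to one concentration of compound in 96-well plates. Values under 10 count as active.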 A number with no mark means an inactive call. Active and inactive are the calls of the source.

system: HL-60(TB) leukemia; experiment: NCI-60 one-dose screen, 48 h (100 = growth as untreated, 0 = no growth, -100 = all killed); conditions: 10 µM unless noted

Point of comparison: `CC(=O)n1c2ccccc2c2ccccc21`, growth 104%. Against it:
- O=C1CCCCC1(c1ccccc1)c1ccccc1 — higher, 106%
- O=C(CSc1nnnn1-c1ccccc1)Nc1ccc(Oc2ccccc2)cc1 — higher, 110%
- NC(=O)c1ncn([C@@H]2O[C@H](CO)[C@@H](O)[C@H]2O)n1 — higher, 109%
- CCOc1ccccc1/C=N\N=C(N/N=C/c1ccccc1OCC)N/N=C/c1ccccc1OCC — lower, 11.9%
- O=C1C=CC(=O)N1c1ccc(I)cc1Cl — lower, 97.9%
- Nc1ccn(Cc2nnc(CCC(=O)c3nc4ccccc4[nH]3)o2)c(=O)n1 — lower, 80.5%
- O=NN(CC(=O)NNc1ccccc1)CC(=O)NNc1ccccc1 — lower, 31.6%
- Cn1ncc2c(=O)nc3c(-c4ccccc4)n[nH]n3c21 — higher, 107%
- Cc1cc(C)n(C(=O)CSc2nc3sc4c(c3c(=O)n2-c2ccccc2)CCCCC4)n1 — higher, 107%
- Cc1ccc(S(=O)(=O)n2cc(C3C(Cl)C(=O)N3c3ccc(N4CCOCC4=O)cc3)c3ccccc32)cc1 (stereo not given) — lower, 22.1%
- COC(=O)[C@@H]1[C@H](O)[C@H](C)[C@H](O)[C@H](C)/C=C\C=C(C)C(=O)Nc2c(C)c(OC(C)=O)c3c(c2O)C(=O)C(C)=C2OCOC(=C23)C(C)=C[C@@](C)(O)[C@H](O)[C@@H](C)[C@H]1OC(C)=O — higher, 119%
- COc1cc2c(c(OC)c1)C1c3cc(OC)ccc3NC(=O)N1CC2 (stereo not given) — lower, 66.3%
- O=C1OC(=O)C2C1C1(Cl)C(Cl)=C(Cl)C2(Cl)C2C(=O)OC(=O)C21 (stereo not given) — lower, 98%
- Cn1cc(-c2nnc(-c3ccccc3)s2)c2cc(Br)cnc21 — lower, 103%
- CCOC(=O)c1c(Cl)c2c(n1Cc1ccccc1)-c1oncc1CCC2 — lower, 25.7%
- CC1(C)CC(=O)C2=C(C1)N(c1ccc(OC(F)(F)F)cc1)C(N)=C(C#N)C2c1ccc(Cl)cc1 (stereo not given) — lower, 102%
- Cc1ccc2cc3c(NC(=O)c4cccnc4)nn(C)c3nc2c1 — lower, 87.8%
- COc1ccc2nc(-c3ccc(-n4cncc4-c4ccc(OC)c(N)c4)cc3)sc2c1 — lower, 80.7%

For `Cc1cc(NS(=O)(=O)c2ccc(NC(=O)COc3ccc(-c4cc5ccccc5[nH]4)cc3)cc2)no1`, the growth was 7.86% (active).
In the case of `Oc1c(I)cc(I)cc1CNCCN(Cc1ccccn1)Cc1ccccn1`, the growth is reported as -31.5% (active).
For `CN1C(=O)N(C)C2C1NN=c1s/c(=C\c3ccc(Cl)cc3Cl)c(=O)n12` (stereo not given), the growth was -26.9% (active).
With `NS(=O)(=O)c1ccc(N2N=C(c3cccs3)CC2c2ccccc2O)cc1` (stereo not given) the growth was -25.9% (active).
In the case of `Cc1ncc(C(=O)Nc2ccc(CN3CCN(C)CC3)c(C(F)(F)F)c2)cc1C#Cc1cnc(N)c2ccncc12`, the growth is reported as -52.8% (active).
With `C/C(=N\Nc1ccc([N+](=O)[O-])cn1)c1ccc(N)cc1` the growth was -30.8% (active).
